# Assay results taken from the OligoGym collection.
# Legend:
# Assay in all cases: pooled miR-30 sensor sort-seq; sequence = guide strand
# Conditions in all cases: shRNA
# DUSP5 = target: DUSP5
# DUSP3 = target: DUSP3
# EAPP = target: EAPP
# EBNA1BP2 = target: EBNA1BP2
# EBP = target: EBP
# ECH1 = target: ECH1
# EEF1B2 = target: EEF1B2
# EHD3 = target: EHD3
# ELF2 = target: ELF2
# EIF4EBP2 = target: EIF4EBP2
# Note: reference of the scale not given here.
sequence,measurement,setting,value
TCCATTTGTAGTGTAGGTGGGT,sensor-assay potency score (higher = more potent),DUSP5,-0.0708
TTGACGTGCATGAAGGACCTGC,sensor-assay potency score (higher = more potent),DUSP3,0.645
TCTGTCATTGAGCTGGCAGAGC,sensor-assay potency score (higher = more potent),DUSP3,-1.17
TTACATCCACGCAACACTCAGG,sensor-assay potency score (higher = more potent),DUSP5,-0.32
ATGCATGGTAGGCACTTCCAAG,sensor-assay potency score (higher = more potent),DUSP5,-1.82
TCCTCTCGCAGCTTCTGCCAGT,sensor-assay potency score (higher = more potent),DUSP5,-1.18
TACTGCTCTGTCTTCATCCTCG,sensor-assay potency score (higher = more potent),EAPP,0.413
ATTCCGAGTAGAAAGTCTCATA,sensor-assay potency score (higher = more potent),DUSP5,-1.1
TTAGTCTGCAGCTTCTGTCGAA,sensor-assay potency score (higher = more potent),EBNA1BP2,0.0417
TATTTGACCCTTTCTTGCCAGG,sensor-assay potency score (higher = more potent),EBNA1BP2,-1.16
TTCATTACAAACATTGCTCTAT,sensor-assay potency score (higher = more potent),EAPP,0.525
TTCGTAGTAGAGAACGAACCAG,sensor-assay potency score (higher = more potent),EBP,-0.577
TTGGTCTCCAAGCAGGTCTTCG,sensor-assay potency score (higher = more potent),EBP,-0.868
TTGAAGGTCTCCTGGTATCGAG,sensor-assay potency score (higher = more potent),ECH1,-0.974
TTGTTCTCAGTCGTGGCCTGGA,sensor-assay potency score (higher = more potent),ECH1,-0.493
TCGAGTGATGATGTCACGGAGG,sensor-assay potency score (higher = more potent),ECH1,-1.15
ATCAACAGCTTTCTGGTCCTTG,sensor-assay potency score (higher = more potent),EBNA1BP2,-0.301
TCTTGTTGAAGCACTCTACCAT,sensor-assay potency score (higher = more potent),ECH1,0.331
TATATATCATCGTAGTACCTTG,sensor-assay potency score (higher = more potent),EAPP,-0.621
TTTCTTAATAGCATTCATCATA,sensor-assay potency score (higher = more potent),EBNA1BP2,-1.2
TAGAAACTCATCTCTCGCTGGA,sensor-assay potency score (higher = more potent),EBNA1BP2,0.612
AAAGACTTCATCCTTGTCGTAG,sensor-assay potency score (higher = more potent),EAPP,-0.0566
TAAAACCAGAAGTAGAGAGGGT,sensor-assay potency score (higher = more potent),EBP,0.087
TACATCATCATAGCTCTCCCGA,sensor-assay potency score (higher = more potent),EBNA1BP2,-0.31
ATGGTTTCCATGCACACTGTGA,sensor-assay potency score (higher = more potent),EBP,-0.951
TTTTGTGGCCTTGGCATCCAGC,sensor-assay potency score (higher = more potent),EBP,-1.25
TAATTCAGCTTCCATCTCCTTT,sensor-assay potency score (higher = more potent),EAPP,-0.368
TCGTAGTAGAGAACGAACCAGC,sensor-assay potency score (higher = more potent),EBP,-1.05
TTCTGGATCAACAGCTTTCTGG,sensor-assay potency score (higher = more potent),EBNA1BP2,-1.11
TAAACTGGGAAACTGGGTCAGA,sensor-assay potency score (higher = more potent),ECH1,-0.506
TCTTGCTGGAAATCTCGGCCGC,sensor-assay potency score (higher = more potent),ECH1,-0.461
TTGGAGCCTGTCAGTCGCCGGG,sensor-assay potency score (higher = more potent),ECH1,-1.13
TTGGGCTGCAGGATGTCCGAAG,sensor-assay potency score (higher = more potent),ECH1,-0.857
ATGAAGACAAAGTAAAACCAGA,sensor-assay potency score (higher = more potent),EBP,-0.723
TCATCTTCTCTCTTGTTCGTTT,sensor-assay potency score (higher = more potent),EBNA1BP2,-0.122
TTCTCTTGTATCTGTGTTCTAA,sensor-assay potency score (higher = more potent),EBP,-0.119
TTCATCTTCTCTCTTGTTCGTT,sensor-assay potency score (higher = more potent),EBNA1BP2,0.27
TTGTCCAGTCTTAGGTGCTGAG,sensor-assay potency score (higher = more potent),EBP,-1.23
TTGGCATCCAGCGTGCTCTGGG,sensor-assay potency score (higher = more potent),EBP,-0.0185
TTTGTCTGGGAACACCCGGCTG,sensor-assay potency score (higher = more potent),ECH1,-1.1
AAATCTTGTTGAAGCACTCTAC,sensor-assay potency score (higher = more potent),ECH1,0.264
TATATCTTAGAACCTCCTCTTT,sensor-assay potency score (higher = more potent),EAPP,-0.803
ACAAGCTGTAGAATGAAGCGGA,sensor-assay potency score (higher = more potent),EBP,0.326
ATTAGGTACAAAGTTGTCCAGT,sensor-assay potency score (higher = more potent),EBP,-0.389
TAGTCTGCAGCTTCTGTCGAAT,sensor-assay potency score (higher = more potent),EBNA1BP2,-0.943
TCTTTGTCTGGGAACACCCGGC,sensor-assay potency score (higher = more potent),ECH1,-0.283
TATACCGTCGTTTAGCACTGGG,sensor-assay potency score (higher = more potent),EBNA1BP2,-0.643
ATAGAAACTCATCTCTCGCTGG,sensor-assay potency score (higher = more potent),EBNA1BP2,0.115
TATCTGTTCCAACTTTATCATC,sensor-assay potency score (higher = more potent),EEF1B2,-1.68
TTGAATGCTTCTGACGCACTCC,sensor-assay potency score (higher = more potent),EEF1B2,0.113
AAACTCGTCGTCGTCCAGCATG,sensor-assay potency score (higher = more potent),EHD3,-1.38
TTGATGACTTCTGAGAACTCAT,sensor-assay potency score (higher = more potent),EHD3,-0.245
TTGATAGTCTCATTACAGGTGT,sensor-assay potency score (higher = more potent),ELF2,-0.336
TTCTACTTTGGAGTCTTCAATT,sensor-assay potency score (higher = more potent),EIF4EBP2,-1.52
TTGTTCTTCTGCCACATCTTGC,sensor-assay potency score (higher = more potent),ELF2,-0.939
TTGGAGTCTTCAATTAAGGTGC,sensor-assay potency score (higher = more potent),EIF4EBP2,-0.116
TTTTATCTTGAAGTAGATCTAA,sensor-assay potency score (higher = more potent),ELF2,-0.166
TCCAACAGAAACTTTCTGTCAT,sensor-assay potency score (higher = more potent),EIF4EBP2,-0.136
TGTTCAAATTGTTTACTTCTAC,sensor-assay potency score (higher = more potent),EIF4EBP2,-0.311
TGTCATTACAACAGGTACCTGC,sensor-assay potency score (higher = more potent),ELF2,0.12
